Test results: the supplement of paper PMC6992640
Where a name gives a salt, the structure may show the parent alone.

Key:
HCI01 = cells of a triple-negative basal-like breast cancer xenograft; test: cell viability of combination (% of vehicle); higher = less cytotoxic; settings: 1 µM; 72 h; partner dose: 10 nM
Experimental: (§1)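 PDX cells were treated for 72 h with each drug at 1 µM plus afatinib (10 nM; 1 µM for WHIM30). Luciferase viability is expressed as percent of vehicle.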

WHIM2 = cells of a triple-negative basal-like breast cancer xenograft; test: as above; settings: 1 µM; 72 h; partner dose: 10 nM
Experimental: as §1

SMILES | cell viability of combination (HCI01) | cell viability of combination (WHIM2)
[O-]n1ccccc1=S.[O-]n1ccccc1=S.[Zn+2] [Zinc Pyrithione] + CN(C)C/C=C/C(=O)Nc1cc2c(Nc3ccc(F)c(Cl)c3)ncnc2cc1O[C@H]1CCOC1 [Afatinib] | 47.4 | 33.9
O=C(C=Cn1cnc(-c2cc(C(F)(F)F)cc(C(F)(F)F)c2)n1)NNc1cnccn1 + CN(C)C/C=C/C(=O)Nc1cc2c(Nc3ccc(F)c(Cl)c3)ncnc2cc1O[C@H]1CCOC1 [Afatinib] | 39.3 | 41.9
COc1ccccc1OCCNCC(O)COc1cccc2[nH]c3ccccc3c12 (stereo unspecified) [Carvedilol] + CN(C)C/C=C/C(=O)Nc1cc2c(Nc3ccc(F)c(Cl)c3)ncnc2cc1O[C@H]1CCOC1 [Afatinib] | 48.7 | 41.1
C=CC(=O)N1CCC(Oc2cc3c(Nc4ccc(Cl)c(Cl)c4F)ncnc3cc2OC)CC1 [Poziotinib] + CN(C)C/C=C/C(=O)Nc1cc2c(Nc3ccc(F)c(Cl)c3)ncnc2cc1O[C@H]1CCOC1 [Afatinib] | 42.9 | 22.2
CCc1cnn2c(NCc3ccc[n+]([O-])c3)cc(N3CCCCC3CCO)nc12 (stereo unspecified) + CN(C)C/C=C/C(=O)Nc1cc2c(Nc3ccc(F)c(Cl)c3)ncnc2cc1O[C@H]1CCOC1 [Afatinib] | 25.6 | 16.4
COc1cc2ncnc(Nc3ccc(F)c(Cl)c3)c2cc1NC(=O)C=CCN1CCCCC1 + CN(C)C/C=C/C(=O)Nc1cc2c(Nc3ccc(F)c(Cl)c3)ncnc2cc1O[C@H]1CCOC1 [Afatinib] | 45.1 | 29.8
COC(=O)C12CCC(C)(C)CC1C1C(=O)C=C3C4(C)C=C(C#N)C(=O)C(C)(C)C4CCC3(C)C1(C)CC2 (stereo unspecified) [Bardoxolone methyl] + CN(C)C/C=C/C(=O)Nc1cc2c(Nc3ccc(F)c(Cl)c3)ncnc2cc1O[C@H]1CCOC1 [Afatinib] | 53.5 | 30.4
COc1cc(Nc2ncc(F)c(Nc3ccc4c(n3)N(COP(=O)(O)O)C(=O)C(C)(C)O4)n2)cc(OC)c1OC [Fostamatinib (R788)] + CN(C)C/C=C/C(=O)Nc1cc2c(Nc3ccc(F)c(Cl)c3)ncnc2cc1O[C@H]1CCOC1 [Afatinib] | 64.2 | 41.3
CN(C)CCOc1ccc(C(=C(CCCl)c2ccccc2)c2ccccc2)cc1.O=C(O)CC(O)(CC(=O)O)C(=O)O [Toremifene Citrate] + CN(C)C/C=C/C(=O)Nc1cc2c(Nc3ccc(F)c(Cl)c3)ncnc2cc1O[C@H]1CCOC1 [Afatinib] | 70.8 | 55.7
O=C(O)c1cc(O)c(O)c(O)c1 [Gallic acid] + CN(C)C/C=C/C(=O)Nc1cc2c(Nc3ccc(F)c(Cl)c3)ncnc2cc1O[C@H]1CCOC1 [Afatinib] | 51.4 | 46.3
COc1cccc2c1C(=O)c1c(O)c3c(c(O)c1C2=O)CC(O)(C(=O)CO)CC3OC1CC(N)C(O)C(C)O1.Cl (stereo unspecified) [Epirubicin HCl] + CN(C)C/C=C/C(=O)Nc1cc2c(Nc3ccc(F)c(Cl)c3)ncnc2cc1O[C@H]1CCOC1 [Afatinib] | 58 | 10.2
CCC(NC(=O)C(C)NC)C(=O)N1CC(O)CC1Cc1c(-c2[nH]c3cc(F)ccc3c2CC2CC(O)CN2C(=O)C(CC)NC(=O)C(C)NC)[nH]c2cc(F)ccc12 (stereo unspecified) + CN(C)C/C=C/C(=O)Nc1cc2c(Nc3ccc(F)c(Cl)c3)ncnc2cc1O[C@H]1CCOC1 [Afatinib] | 42.3 | 19.1
Br.Cc1ccc(Sc2ccccc2N2CCNCC2)c(C)c1 + CN(C)C/C=C/C(=O)Nc1cc2c(Nc3ccc(F)c(Cl)c3)ncnc2cc1O[C@H]1CCOC1 [Afatinib] | 49.7 | 46.7
COc1nc2ccc(Br)cc2cc1[C@@H](c1ccccc1)[C@@](O)(CCN(C)C)c1cccc2ccccc12 [Bedaquiline fumarate] + CN(C)C/C=C/C(=O)Nc1cc2c(Nc3ccc(F)c(Cl)c3)ncnc2cc1O[C@H]1CCOC1 [Afatinib] | 52.9 | 49
CC[C@@]1(O)C(=O)OCc2c1cc1n(c2=O)Cc2cc3c(CN(C)C)c(O)ccc3nc2-1.Cl [Topotecan HCl] + CN(C)C/C=C/C(=O)Nc1cc2c(Nc3ccc(F)c(Cl)c3)ncnc2cc1O[C@H]1CCOC1 [Afatinib] | 41.4 | 25.2
CC(C)c1nc(CN(C)C(=O)NC(C(=O)NC(Cc2ccccc2)CC(O)C(Cc2ccccc2)NC(=O)OCc2cncs2)C(C)C)cs1 (stereo unspecified) [Ritonavir] + CN(C)C/C=C/C(=O)Nc1cc2c(Nc3ccc(F)c(Cl)c3)ncnc2cc1O[C@H]1CCOC1 [Afatinib] | 49.1 | 49
CN1CCCC1CCOC(C)(c1ccccc1)c1ccc(Cl)cc1.O=C(O)C=CC(=O)O (stereo unspecified) [Clemastine Fumarate] + CN(C)C/C=C/C(=O)Nc1cc2c(Nc3ccc(F)c(Cl)c3)ncnc2cc1O[C@H]1CCOC1 [Afatinib] | 54.6 | 54
CNC(=O)c1cc(Oc2ccc(NC(=O)Nc3ccc(Cl)c(C(F)(F)F)c3)cc2)ccn1 [Sorafenib] + CN(C)C/C=C/C(=O)Nc1cc2c(Nc3ccc(F)c(Cl)c3)ncnc2cc1O[C@H]1CCOC1 [Afatinib] | 49.6 | 48.5
Cl.OC(CNCC(O)C1CCc2cc(F)ccc2O1)C1CCc2cc(F)ccc2O1 (stereo unspecified) [Nebivolol] + CN(C)C/C=C/C(=O)Nc1cc2c(Nc3ccc(F)c(Cl)c3)ncnc2cc1O[C@H]1CCOC1 [Afatinib] | 47.1 | 44.7
COc1ccc2cc1Oc1ccc(cc1)CC1c3c(cc4c(c3Oc3cc5c(cc3OC)CCN(C)C5C2)OCO4)CCN1C (stereo unspecified) [Cepharanthine] + CN(C)C/C=C/C(=O)Nc1cc2c(Nc3ccc(F)c(Cl)c3)ncnc2cc1O[C@H]1CCOC1 [Afatinib] | 48.5 | 38.1
CCOc1cc2ncc(C#N)c(Nc3ccc(F)c(Cl)c3)c2cc1NC(=O)C=CCN(C)C [Pelitinib (EKB-569)] + CN(C)C/C=C/C(=O)Nc1cc2c(Nc3ccc(F)c(Cl)c3)ncnc2cc1O[C@H]1CCOC1 [Afatinib] | 72.1 | 22.1
CN1CCN(CCOc2cc(OC3CCOCC3)c3c(Nc4c(Cl)ccc5c4OCO5)ncnc3c2)CC1 [Saracatinib (AZD0530)] + CN(C)C/C=C/C(=O)Nc1cc2c(Nc3ccc(F)c(Cl)c3)ncnc2cc1O[C@H]1CCOC1 [Afatinib] | 41.1 | 24.5
COc1cc(Nc2c(C#N)cnc3cc(OCCCN4CCN(C)CC4)c(OC)cc23)c(Cl)cc1Cl [Bosutinib (SKI-606)] + CN(C)C/C=C/C(=O)Nc1cc2c(Nc3ccc(F)c(Cl)c3)ncnc2cc1O[C@H]1CCOC1 [Afatinib] | 40.3 | 38
Cc1c(-c2ccc(O)cc2)n(Cc2ccc(OCCN3CCCCCC3)cc2)c2ccc(O)cc12.Cl [Bazedoxifene HCl] + CN(C)C/C=C/C(=O)Nc1cc2c(Nc3ccc(F)c(Cl)c3)ncnc2cc1O[C@H]1CCOC1 [Afatinib] | 64.6 | 49.7
CO[C@H]1/C=C/O[C@@]2(C)Oc3c(C)c(O)c4c(O)c(c(/C=N/N5CCN(C6CCCC6)CC5)c(O)c4c3C2=O)NC(=O)/C(C)=C\C=C\[C@H](C)[C@H](O)[C@@H](C)[C@@H](O)[C@@H](C)[C@H](OC(C)=O)[C@@H]1C [Rifapentine] + CN(C)C/C=C/C(=O)Nc1cc2c(Nc3ccc(F)c(Cl)c3)ncnc2cc1O[C@H]1CCOC1 [Afatinib] | 56.2 | 46.2
CCN(CC)CCNC(=O)c1c(C)[nH]c(C=C2C(=O)Nc3ccc(F)cc32)c1C.O=C(O)CC(O)C(=O)O [Sunitinib malate] + CN(C)C/C=C/C(=O)Nc1cc2c(Nc3ccc(F)c(Cl)c3)ncnc2cc1O[C@H]1CCOC1 [Afatinib] | 42 | 44.2
CNCCC(Oc1cccc2ccccc12)c1cccs1.Cl (stereo unspecified) [Duloxetine HCl] + CN(C)C/C=C/C(=O)Nc1cc2c(Nc3ccc(F)c(Cl)c3)ncnc2cc1O[C@H]1CCOC1 [Afatinib] | 45.3 | 41.1
C=C(c1ccc(C(=O)O)cc1)c1cc2c(cc1C)C(C)(C)CCC2(C)C [Bexarotene] + CN(C)C/C=C/C(=O)Nc1cc2c(Nc3ccc(F)c(Cl)c3)ncnc2cc1O[C@H]1CCOC1 [Afatinib] | 51.8 | 35.7
